From PubChem
Rows were chosen to be rich in hits. Some 4.3% of all compounds tested hit in one or more screens of this group.
dFosB act: activators of delta FosB homodimer, primary screen, biochemical, fluorescence polarization, TAMRA-CDK5 oligo, single point; activation, % at 25 µM; Protein FosB (Mus musculus), P13346; purified delta FosB; percent of positive-control signal above neutral wells; 340,000 tested, 0.99% active;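 active = mean activation above about 17%, with every replicate also reaching it, limit read from the data, passing the limit was not always enough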
Target sequence (P13346 whole entry, looked up): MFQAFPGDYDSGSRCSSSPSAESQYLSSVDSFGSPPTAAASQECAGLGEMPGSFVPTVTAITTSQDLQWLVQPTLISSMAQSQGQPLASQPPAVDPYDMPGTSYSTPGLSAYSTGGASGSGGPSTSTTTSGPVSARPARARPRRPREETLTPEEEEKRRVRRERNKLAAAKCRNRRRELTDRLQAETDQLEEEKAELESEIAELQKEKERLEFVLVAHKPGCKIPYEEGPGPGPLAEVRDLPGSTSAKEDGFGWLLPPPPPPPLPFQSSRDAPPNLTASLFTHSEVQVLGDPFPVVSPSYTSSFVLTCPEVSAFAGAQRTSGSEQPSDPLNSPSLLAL
GRIN3A LBD mod: binders of NR3A ligand-binding domain, primary screen, biophysical, differential scanning fluorimetry, uHTS; Glutamate receptor ionotropic, NMDA 3A (GRIN3A) ligand-binding domain; NR3A LBD differential scanning fluorimetry, Tm shift; 0% = protein alone, 100% = glycine-bound protein; 340,000 tested, 2.5% active; Tm shift relative to glycine control, % at 25 µM;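 active = melting temperature shift of at least 10% of the positive control shift, at one fixed dose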
UBC13 inh: UBC13 polyubiquitin chain formation inhibitors, primary screen, biochemical, TR-FRET, uHTS | Ubiquitin-conjugating enzyme E2 N (Homo sapiens), P61088 | inhibition, % at 20 µM | 330,000 tested, 0.47% active | AID 485273, 2010; in the data active = inhibition above about 45%, passing the limit was not always enough
Target sequence (P61088 whole entry, looked up): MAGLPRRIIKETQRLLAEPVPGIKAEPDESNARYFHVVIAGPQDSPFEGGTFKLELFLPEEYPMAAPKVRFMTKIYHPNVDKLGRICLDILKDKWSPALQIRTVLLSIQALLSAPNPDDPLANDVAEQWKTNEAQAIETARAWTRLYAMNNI
CR mimetic SO: reduction of superoxide in aged yeast, primary screen, HTS. S. cerevisiae aged cells, superoxide DHE fluorescence; stronger effect = lower value. superoxide response (% of plate mean), % at 10 µM. 330,000 tested, 0.18% active;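 active = superoxide response under a set limit, about three screen SD below normal, cut at about 65% in these data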;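 also: yeast aged for seven days with compound at 30 °C before DHE staining; 100% = average MFI of all compound-treated wells on the plate with controls excluded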
NALP1 yeast inh: NALP1 inflammasome inhibitors in reconstituted yeast, colorimetric, S. cerevisiae, triplicate retest. 280,000 tested, 0.61% active. inhibition, % at 10 µM. S. cerevisiae NALP1/ASC/caspase-1 growth, X-gal OD620, 72 h; in the data active = inhibition mostly above about 24%, no sharp cut-off; inactive = mostly below about 32%
The depositor's hits bear a star; ? = inconclusive; / = not tested or not shown.

SMILES	dFosB act	GRIN3A LBD mod	UBC13 inh	CR mimetic SO	NALP1 yeast inh
CCN(CC(=O)Nc1ccccc1SC)Cc1nc2ccccc2c(=O)[nH]1	-10.2	-1.1	20.0	61.9*	/
Cc1cccc(C)c1OCCNC(=O)C(=O)NCc1ccco1	-2.8	0.0	-3.4	87.9	18.2
N#C/C(=C\c1c[nH]c2ccc(Br)cc12)c1ccccn1	-12.3	22.2*	7.3	90.1	-3.1
C[C@H](CO)N1C[C@H](C)[C@@H](CN(C)Cc2ccc(C(=O)O)cc2)Oc2ccc(NS(=O)(=O)c3cn(C)cn3)cc2C1=O	-2.0	-3.3	4.7	90.2	/
COc1ccc(-n2nc(C(=O)NCC(=O)Nc3ccccn3)c3ccccc3c2=O)cc1Cl	67.2*	0.1	26.8	/	15.3
CN(C)c1ccc(C2Nc3cccc4cccc(c34)N2)cc1	8.5	3.6	-26.9	77.2	39.3*
COc1ccc(/C=N/NC(=O)c2cccc([N+](=O)[O-])c2)c2ccccc12	-12.5	33.7*	-9.6	111.8	11.9
Nc1cc2c(cc1Cl)-c1ccc(Cl)cc1C2	/	30.5*	/	/	/
COc1cc(OC)cc(C(=O)NCC2CCCN(Cc3cccc(C(C)=O)c3)C2)c1 (configuration not stated)	-0.9	-2.2	2.6	95.7	10.2
CC(=O)Nc1ccc(/C=C(\C#N)C(=O)NC2CCCCC2)cc1	-1.3	0.3	-6.0	101.1	-3.7
FC(F)C(F)(F)c1cc(-c2ccc(Cl)cc2)n[nH]1	/	4.7	3.3	104.3	-37.4
CC(C)Cn1c(SCC(=O)N2CCc3ccccc3C2)nc2cc(Cl)ccc2c1=O	-7.2	14.1*	-7.1	83.0	27.9
O=c1[nH][nH]c(-c2ccccc2O)c1C(C[N+](=O)[O-])c1cccc(Cl)c1 (configuration not stated)	-5.6	-0.3	4.3	97.2	100.9*
CC1CCCC(C)N1C(=O)COC(=O)c1ccc(F)c(S(=O)(=O)N2CCOCC2)c1 (configuration not stated)	4.1	-1.3	-4.0	90.4	1.5
N#CCC(=O)N/N=C/c1c2ccccc2cc2ccccc12	0.7	-0.5	-4.1	105.0	5.9
Cc1[nH]c2ccccc2c1C(O)CN1CCC2(CC1)OCCO2 (configuration not stated)	-1.2	3.0	5.9	86.1	2.9
COc1cc(CN2CCC(n3nccc3NC(=O)c3ccc4c(c3)OCO4)CC2)ccc1O	-15.5	0.3	-1.5	106.2	23.0
O=C(Nc1cccc(O)c1)c1c(O)c2ccccc2[nH]c1=O	3.0	44.4*	18.6	95.1	4.6
COc1cc(C(=O)NCC(=O)Nc2ccc(F)c(F)c2)ccc1OCC(=O)N1CCOCC1	-11.7	3.0	2.7	105.7	/
Cc1ccc(-c2nnn(CC(=O)N(c3cccc(F)c3)C(C(=O)NC3CCCC3)c3ccco3)n2)o1 (configuration not stated)	1.1	3.1	-12.8	116.8	20.9
COc1cc(OC)cc(C(=O)NCC(=O)N2CCN(c3ccc(O)cc3)CC2)c1	-0.5	-0.3	-8.1	90.8	17.9
COCc1cc(C)nc(SCC(=O)Nc2ccc(N3CCOCC3)cc2)c1C#N	-5.2	-1.1	-2.5	97.3	8.5
Cc1cccc(/C=N\NC(=O)c2ccc(Cl)cc2)c1O	13.0	10.1*	-1.4	98.6	-9.0
CCCCOc1ccc(C(=O)Nc2cccc(-n3cnnn3)c2)cc1OC	-2.5	-6.8	-3.3	101.7	1.5
COc1ccc(C2=Nn3c(nnc3-c3ccncc3)SC2)cc1OC	88.3*	-1.0	0.0	104.2	16.4
SMILES	dFosB act	GRIN3A LBD mod	UBC13 inh	CR mimetic SO	NALP1 yeast inh
COc1ccc(NC(=O)Nc2ccc(OC)cc2)cc1	-1.9	13.2*	-5.8	98.8	-3.6
COC(=O)[C@@H](Cc1ccc(O)cc1)NC(=O)[C@H]1CCC(=O)N1C(=O)OCc1ccccc1	1.3	-1.1	2.0	97.2	23.3
CC1(C)Cc2nc3sc4c(NCCO)ncnc4c3cc2CS1	-15.3	-0.1	10.2	98.5	30.6*
COc1ccc(Nc2nc(-c3ccccc3)c3ccccc3n2)cc1	1.1	0.5	-5.3	85.8	34.5
c1ccc(N2CCN(c3ccccc3)C2c2cccnc2)cc1	-7.9	10.2*	0.5	94.4	3.4
CC1CCc2c(sc(NC(=O)Cn3nc(C(F)(F)F)c4c3CCCCC4)c2C#N)C1 (configuration not stated)	-3.2	15.6*	6.2	98.8	10.5
CCOc1ccc(Nc2cc(C)c3ccccc3n2)cc1	-3.9	21.5*	4.4	100.0	34.2
Cc1cc(NC(=O)CSc2nc(N)c(NC(=O)c3ccccc3)c(=O)[nH]2)no1	10.5	-1.0	3.1	82.8	11.0
CN(C)CCCN(C(=O)COc1ccc(Cl)cc1)c1nc2cc3c(cc2s1)OCO3	39.3*	0.7	35.2	101.9	-62.6
CN1CCc2c(sc3nc(SCC(=O)NCc4ccco4)n(-c4ccccc4)c(=O)c23)C1	-9.8	1.6	2.9	107.0	-5.2
Cc1ccc(-c2csc(NC(=O)CSc3nc4ccccc4[nH]3)n2)cc1	3.0	20.5*	/	/	40.5
NC(=O)C1CCCN1Cc1ccc2c(c1)OCO2 (configuration not stated)	-5.4	-1.7	/	/	/
Cc1csc(NC(=O)C(CC(C)C)NS(=O)(=O)c2ccc3c(c2)oc(=O)n3C)n1 (configuration not stated)	-5.0	0.6	-1.5	115.2	45.9*
CCOc1ccccc1C(=O)N[C@H](C(=O)Nc1cc(S(=O)(=O)N(C)C)ccc1OC)C(C)C	0.7	-1.6	-12.7	86.3	23.8*
CCOC(=O)c1cn(Cc2ccccc2)c(C(=O)OC(C)(C)C)c1O	0.1	-0.1	4.8	92.7	/
CC(C)Cc1nnc(NC(=O)C2CC(=O)N(c3ccc4c(c3)OCCO4)C2)s1 (configuration not stated)	-12.9	-0.8	-2.6	87.0	/
O=c1oc(-c2ccc(O)c(O)c2)cc2cccc(O)c12	-8.2	23.8*	27.5	98.2	/
Cc1ccc(C(=O)Nc2ccc(S(=O)(=O)N3CCCC3)cc2)s1	-11.5	23.6*	9.7	114.7	-3.9
Clc1ccc(/C=N\Nc2ccccc2)cc1	-6.8	10.5*	3.9	82.8	/
Cc1cc(-c2ccccc2)nc(N/N=C/c2ccc(O)cc2)n1	-9.9	7.4	-5.0	/	/
COc1ccc(C(C)NC(=O)c2ccncc2)cc1OC (configuration not stated)	-0.2	1.5	1.1	85.4	25.6
Cc1cccc(NC(=O)c2nc[nH]c2C(=O)NCCN(CCNC(=O)c2[nH]cnc2C(=O)Nc2cccc(C)c2)CCNC(=O)c2[nH]cnc2C(=O)Nc2cccc(C)c2)c1	3.5	14.4*	6.6	80.8	/
COC(=O)c1ccc(NC(=O)Nc2ccccc2C)cc1	-0.9	0.8	2.9	93.1	-2.6
O=C(Nc1ccc(NC(=O)c2ccco2)cc1)c1ccc2c(c1)OCCO2	?	10.1*	-1.2	99.0	-11.1
Cc1nn(CCO)c2ncc(C(=O)c3cc(Cl)ccc3O)cc12	1.1	-0.2	-0.2	100.2	13.6
COc1ccc(C(=O)Nc2ccc3ccccc3c2)cc1	-2.3	21.1*	-2.5	96.8	6.4
